According to PubChem BioAssay AID1851 (National Center for Advancing Translational Sciences (NCATS), 2009):
“And” between values parts separate entries of the source, which are not always exact repeats. Equal entries are not always repeated. About 5,700 (36%) of roughly 16,000 compounds were called active. Roughly 24% stayed inconclusive and do not appear here. This is one part of the list. Values without a mark were called inactive. The call rests on the fitted dose curve; in most records, active means well fitted curve in the direction sought with a large enough effect; inconclusive means small, poorly fitted or top-dose-only effect, or effect the other way; inactive means no such curve, though single readings can be large or run the other way.

biological target: Cytochrome P450 1A2 (Homo sapiens) (UniProt P05177); assay: Cytochrome panel assay with activity outcomes; settings: recombinant CYP, pro-luciferin dealkylation, luminescence, p450-cyp1a2; series mostly up to 57.1 µM
On the % scale 0 is the no-effect control and ±100 the full control effect.

Sequence of Cytochrome P450 1A2 (Homo sapiens) (P05177 whole entry, looked up): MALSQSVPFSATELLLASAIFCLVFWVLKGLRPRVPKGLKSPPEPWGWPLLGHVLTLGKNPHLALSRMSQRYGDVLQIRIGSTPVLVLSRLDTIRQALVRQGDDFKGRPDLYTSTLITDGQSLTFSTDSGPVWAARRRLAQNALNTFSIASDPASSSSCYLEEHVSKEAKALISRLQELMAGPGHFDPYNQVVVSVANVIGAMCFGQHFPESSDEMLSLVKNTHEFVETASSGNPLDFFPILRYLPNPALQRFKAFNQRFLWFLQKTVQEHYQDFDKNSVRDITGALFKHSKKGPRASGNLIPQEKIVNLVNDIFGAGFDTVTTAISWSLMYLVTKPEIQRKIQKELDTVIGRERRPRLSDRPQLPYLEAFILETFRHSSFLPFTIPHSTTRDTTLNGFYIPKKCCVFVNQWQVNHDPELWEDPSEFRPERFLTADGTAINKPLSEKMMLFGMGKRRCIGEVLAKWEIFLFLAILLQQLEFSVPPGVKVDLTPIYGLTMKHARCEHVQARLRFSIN

Compound	AC50	activity, negative = inhibition
Cn1c(=O)c2cc(S(=O)(=O)NCCC(=O)Nc3ccc(Cl)cc3)ccc2n(C)c1=O	inactive	–
CCn1c(SCC(=O)Nc2sc3c(c2C#N)CCC(C(C)(C)C)C3)nnc1-c1ccco1 (centres undefined)	inactive	–
COc1cccc(C2=NOC(C(=O)NCc3ccccn3)C2)c1 (centres undefined)	inactive	–
Cc1c(NC(=O)CSc2nnnn2C)c(=O)n(-c2ccccc2)n1C	inactive	–
O=C1C2C3C=CC([C@@H]2C(=O)N1C1CCCCC1)[C@H]1C(=O)N(C2CCCCC2)C(=O)C31 (some centres undefined)	inactive	–
C[C@@]1(C(NC(=O)c2ccc(-c3ccccc3)cc2)c2ccc(Cl)cc2)C[C@H]1C1CCCCC1 (some centres undefined)	inactive	–
C=Cc1c(C)c2cc3nc(cc4[nH]c(cc5nc(cc1[nH]2)C(C)=C5CCC(=O)O)c(CCC(=O)OC)c4C)[C@@]1(C)C3=CC=C(C(=O)OC)[C@H]1C(=O)OC (tested in a mixture with another compound)	3980 nM (active)	–
CC[C@@]12CCCN3CCc4c(n(c5ccccc45)[C@](O)(C(=O)OC)C1)[C@H]32	inactive	–
CCOC(=O)c1sc(NC(=O)CSc2n[nH]c(-c3ccc(Cl)cc3Cl)n2)c(C#N)c1C	14100 nM (active)	–
CC(C)=C1C(=O)C(c2ccccc2)=C2CN3C(=O)N(CCc4ccccc4)C(=O)[C@]3(Cc3ccccc3)[C@H]21	inactive	–
COc1ccccc1CCn1c(=O)c(-c2ccc(F)cc2)nc2cncnc21	1000 nM (active)	–
COCCNc1nc(-c2ccc(C(=O)N(C)C)cc2)nc2ccccc12	20000 nM (active)	–
O=C(NNC(=O)c1sc2ccccc2c1Cl)Nc1ccc(Cl)cc1	501 nM (active)	–
CCOC(=O)C1CN(S(=O)(=O)c2cccc(C(F)(F)F)c2)c2cc(CC(=O)OC)ccc2O1 (centres undefined)	inactive	–
CC(C)(C)NC[C@H](O)c1cc(O)cc(O)c1	inactive	–
C#CC[N+](CC)(CC)CC#Cc1cccc(Cl)c1	inactive	–
CC(C)c1cccc2nc3c(c([Si](C)(C)C)c12)Cn1c-3cccc1=O	15800 nM (active)	–
Cc1ccc(N=Cc2cc(C)n(C3CCCC3)c2C)cc1	10000 nM (active)	–
O=C(Cn1cnc([N+](=O)[O-])c1)NCc1ccc(F)cc1	inactive	–
CCCCCCCCC[n+]1cccc2c3ccccc3ccc21	15800 nM (active)	–
COc1ccc2nccc(C(=O)O)c2c1	inactive	–
O=C(Nc1ccccc1)OCc1cc(-c2ccc(Cl)cc2)on1	562 nM (active)	–
CC(C)C(NC(=O)OCc1ccccc1)C(=O)O (centres undefined)	inactive	–
Cc1cc(C)c2c(-n3cccc3)nn(CC#N)c2n1	2510 nM (active)	–

Compound	AC50	activity, negative = inhibition
COc1ccc(-n2c(=O)c(-c3cn(C)c4ccccc34)nc3cncnc32)cc1	316 nM (active)	–
COc1ccc(N(CC(=O)NN=C2CCCC2)S(=O)(=O)c2ccccc2)cc1	inactive	–
Cc1cc(Nc2ccc(Cl)cc2)nc(N)n1	10000 nM (active)	–
Cn1c(=O)c(-c2cccs2)nc2cncnc21	1260 nM (active)	–
CCn1cc(C(=O)NCC(=O)OC)c2cc(OC)c(OC)cc2c1=O	inactive	–
C[C@@H](O)[C@H]1C(=O)N2C(C(=O)O)=C(S[C@@H]3CN[C@H](C(=O)N(C)C)C3)[C@H](C)[C@H]12	inactive	–
Cc1cccc(Nc2ccccc2C(=O)OCC(=O)N(C)C2CCS(=O)(=O)C2)c1C (centres undefined)	inactive	–
COc1ccccc1/C=N/NC(=O)CC(=O)Nc1ccc(Cl)c(Cl)c1	1780 nM (active)	–
O=P(Cc1cc[n+]([O-])cc1)(c1ccccc1)c1ccccc1	inactive	–
CC(C)NC(=O)N1CCC2(CC1)CCN(C(=O)c1ccncc1)CC2	inactive	–
CCCCOC(=O)c1ccc(O)cc1	79.4 nM (active)	–
C1CCC(N=C(NC23CC4CC(CC(C4)C2)C3)N2CCOCC2)CC1	inactive	–
COc1cccc(-c2cc(NCCc3c[nH]c4ccc(OC)cc34)ncn2)c1	794 nM (active)	–
CC(=O)N1CCC2(CC1)CCN(C(=O)Nc1cccc(F)c1)CC2	inactive	–
COc1ccc(C(=O)Nc2ccc(F)cc2F)cc1OC	14100 nM (active)	–
O=C(Nc1ccc(Cl)cc1)N1CCc2[nH]c3ccccc3c2C1	3550 nM (active)	–
Cc1ccc(CNC(=O)C2CCC(=O)N2C2CCCCC2)cc1 (centres undefined)	inactive	–
O=C(c1cccc(F)c1)N1CCC[C@@]2(CCN(c3cccc(-c4ccccc4)c3)C2)C1	15800 nM (active)	–
CCn1c(C)[n+](CCCS(=O)(=O)[O-])c2cc(Cl)c(Cl)cc21	inactive	–
Cc1cc(C(=O)c2cnc(/N=C/N(C)C)s2)cc(C)c1O	12600 nM (active)	–
Oc1c([C@H](Nc2ccccn2)c2ccccc2)ccc2cccnc12	–	-21.9% [at 2.29 µM]
COc1ccc(C2C(C(=O)N3CCN(C)CC3)c3ccccc3C(=O)N2C2CCCCC2)cc1 (centres undefined)	inactive	–
CO[C@H]1[C@H](O[C@H]2O[C@@H](C)[C@@H](O[C@@H]3C[C@](C)(O)[C@H](OC(=O)CC(C)C)[C@H](C)O3)[C@@H](N(C)C)[C@@H]2O)[C@@H](CC=O)C[C@@H](C)[C@@H](O)/C=C\C=C/C[C@@H](C)OC(=O)C[C@H]1OC(C)=O	inactive	–
CCCC(=O)NNC(=O)Nc1ccccc1	inactive	–

Compound	AC50	activity, negative = inhibition
Nc1nc(Cl)nc2c1ncn2[C@@H]1O[C@@H](CO)[C@@H](O)[C@H]1O	inactive	–
COc1ccc(C2/C(=C(/O)c3ccccc3)C(=O)C(=O)N2c2ccccn2)c(OC)c1 (centres undefined)	inactive	–
NC(=O)c1ccccc1-c1nc(-n2ccnc2)c2ccccc2n1	2510 nM (active)	–
Nc1[nH]c(=O)nc2c1ncn2[C@H]1O[C@@H](CO)[C@@H](O)[C@@H]1O	–	-0.635% [at 11.4 µM]
O=C(Nc1nnc(-c2ccc(Cl)cc2)o1)Nc1ccccc1Cl	1580 nM (active)	–
Cc1ccc(NC(=O)C2CCN(S(C)(=O)=O)CC2)cc1	inactive	–
C[C@@H](c1ccccc1)N1C(=O)[C@H]2[C@@H]3[C@H](O)[C@H](O)CC(=O)[C@H]3CC[C@H]2C1=O	–	6.67% [at 11.4 µM] and -2.18% [at 11.4 µM]
COc1cc(C(=O)Nc2cc(C(F)(F)F)ccc2Cl)cc(OC)c1OC	5010 nM (active)	–
O=C(O)CCC(=O)N1CCc2cc(S(=O)(=O)NCc3cccs3)ccc21	inactive	–
CCCCCCCOC1(c2ccccc2)OC(=O)c2ccccc21 (centres undefined)	inactive	–
CN1CC(c2ccccn2)C2(SC(=S)N(Cc3ccccc3)C2=O)C12C(=O)Nc1ccccc12 (centres undefined)	17800 nM (active)	–
COc1ccccc1NC(=S)NNC(=O)c1c(Cl)c(C)nn1C	inactive	–
COc1ccc2[nH]cc(CCNc3nc(-c4cccnc4)nc4ccccc34)c2c1	501 nM (active)	–
CC(C)CO/N=C1/[C@H]2O[C@@H]2[C@@H](O)[C@H]2[C@H]1CCn1c(=O)n(-c3ccccc3)c(=O)n12	–	-6.37% [at 11.4 µM]
CCOc1nc(NCCN2CCOCC2)nc(Nc2ccc(C)cc2)n1	inactive	–
C/C=C\C1=C(CO)[C@H](O)[C@H]2OC2[C@@H]1O (some centres undefined)	–	-5.28% [at 11.4 µM]
COc1ccc(-c2ccc(=O)n(CC(=O)Nc3nnc(C(C)C)s3)n2)cc1OC	inactive	–
CCS(=O)(=O)c1ccc2oc(Nc3cc(C)cc(C)c3)nc2c1	5010 nM (active)	–
Clc1ccccc1-c1nc(-c2ccncc2)no1	79.4 nM (active)	–
CC1(C)O[C@@H]2C[C@H]3[C@H]4C[C@H](F)C5=CC(=O)CC[C@]5(C)[C@@H]4[C@H](O)C[C@]3(C)[C@]2(C(=O)CO)O1	inactive	–
Cn1c(CNS(=O)(=O)c2ccc(Cl)cc2)n[nH]c1=S	inactive	–
c1ccc(-c2noc(-c3ccc4ccccc4c3)n2)cc1	3160 nM (active)	–
CS(=O)(=O)Nc1c(O)ccc2c1CCC[C@H]2C1=NCCN1	inactive	–
CC1Cc2ccccc2N1C(=O)Cn1cc([N+](=O)[O-])cn1 (centres undefined)	inactive	–

Compound	AC50	activity, negative = inhibition
CNCCNS(=O)(=O)c1cccc2cnccc12	inactive	–
CNc1ccnc(-c2ccccc2C)n1	5010 nM (active)	–
Cc1cnc(CNc2nc(-c3ccccc3C)nc3ccccc23)cn1	3160 nM (active)	–
Nc1nc2c(c(=O)[nH]1)N(C=O)[C@H](CNc1ccc(C(=O)N[C@@H](CCC(=O)O)C(=O)O)cc1)CN2	–	-1.33% [at 25.6 µM]
CCCn1c(C)nc2c(c1=O)c1nc3ccccc3nc1n2CCC1=CCCCC1	25100 nM (active)	–
Cn1cccc1C(=O)N1CCC[C@@]2(CCN(c3ccccc3)C2)C1	12600 nM (active)	–
CCn1c(SCC(=O)NC(=O)NCc2ccco2)nnc1-c1cccs1	inactive	–
CCOC(=O)C(=CNc1ncccc1C)C(=O)OCC	1120 nM (active)	–
CC1(C)[C@@H]2CC[C@]1(C)[C@@H](OC(=O)/C=C\c1ccccc1)C2	–	-3.39% [at 2.29 µM]
CC(C)(C)c1cc2cccnc2n1Cc1ccccc1	14100 nM (active)	–
CN(C)S(=O)(=O)c1ccc(NC(=O)COC(=O)c2ccccn2)cc1	inactive	–
COCCCNC(=O)/C=C/c1ccc(Cl)cc1	7080 nM (active)	–
CCc1nc(SCC(=O)NNC(=O)C2CCCCC2)c2ccccc2n1	inactive	–
O=C(Nc1cccc(F)c1)N1CCCC2(CCN(C(=O)c3cnccn3)CC2)C1	inactive	–
O=C(Cn1cc(C(=O)c2ccco2)c2ccccc21)NCc1ccco1	11200 nM (active)	–
NCCCCCc1nnc(SCc2ccc(Cl)cc2Cl)o1	11200 nM (active)	–
O=C(O)c1c(Br)c(Br)c(Br)c(Br)c1C1c2ccc(O)cc2Oc2cc(O)ccc21	–	-6.83% [at 2.29 µM]
CCOC(=O)N1CCN(C(=O)c2ccc3nc(SCc4ccc(F)cc4)n(C)c3c2)CC1	inactive	–
NC(N)=N/N=C\c1ccc(O)c(C(=O)O)c1	–	-11.9% [at 2.29 µM]
CC(C)C(C(=O)O)N1C(=O)/C(=C/C=C/c2ccco2)SC1=S (centres undefined)	inactive	–
CN1CCN(NC(=O)c2cccc(F)c2)CC1	inactive	–
COc1ccc(CCN(C)CCC(=O)Nc2c(C)cc(C)cc2C)cc1OC	inactive	–
